# Reference: ChEMBL document CHEMBL3433997, “St. Jude Leishmania screening dataset” (2016)
# Target: Solute carrier family 2, facilitated glucose transporter member 1 (Homo sapiens) (UniProt P11166)
# Assay: ST_JUDE_LEISH: Cytotoxicity at 2uM final concentration against transgenic Leishmania Mexicana promastigotes LmGLUT1 that are glucose transport deficient and complemented with the human glucose transporter GLUT1. Activity is measured by DNA content using SYBR green in vitro
# Format: functional
# Solute carrier family 2, facilitated glucose transporter member 1 (Homo sapiens), sequence (P11166 whole entry): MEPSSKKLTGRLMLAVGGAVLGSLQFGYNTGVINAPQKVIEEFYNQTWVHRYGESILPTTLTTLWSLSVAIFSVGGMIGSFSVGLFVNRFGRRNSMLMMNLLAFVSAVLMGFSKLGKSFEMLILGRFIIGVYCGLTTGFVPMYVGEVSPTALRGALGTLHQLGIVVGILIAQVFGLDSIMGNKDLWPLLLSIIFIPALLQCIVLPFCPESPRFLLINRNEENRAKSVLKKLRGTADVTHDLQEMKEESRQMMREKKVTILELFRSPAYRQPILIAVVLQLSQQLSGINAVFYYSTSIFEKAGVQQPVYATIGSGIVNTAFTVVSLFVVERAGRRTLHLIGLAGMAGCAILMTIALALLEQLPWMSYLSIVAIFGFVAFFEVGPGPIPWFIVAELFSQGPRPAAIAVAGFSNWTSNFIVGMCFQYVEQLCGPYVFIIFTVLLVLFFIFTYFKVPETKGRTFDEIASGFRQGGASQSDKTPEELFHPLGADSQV
row,SMILES,inhibition
1,O=C(C=Cc1ccc(Cl)c(Cl)c1)NCCCCCN1CCC(CCCNC(=O)c2ccc3c(c2)OCO3)CC1,4.5%
2,O=C(Nc1ccc(-c2cccc(-c3nc4ccccc4[nH]3)c2)cc1)Nc1ccc(F)c(F)c1F,0.73%
3,Cc1cc(N(C)C2CCN(C)C2)nc(Nc2ccccc2Cl)n1 (stereo not given),1.12%
4,CN1CCCC(CN2CCN(Cc3cccc(-c4ccc(-c5nc6cc(C(F)(F)F)ccc6[nH]5)cc4)c3)CC2)C1 (stereo not given),1.06%
5,CN(Cc1cc(C(F)(F)F)cc(C(F)(F)F)c1)C(=O)C1CNCC1c1ccc(F)cc1 (stereo not given),6.61%
6,OC(CNC1CCCCC1)Cn1c2ccc(Br)cc2c2cc(Br)ccc21 (stereo not given),0.51%
7,C[C@@H](CC1CCCCC1)NCc1cccc(NS(=O)(=O)c2ccc(O)c(-c3ccno3)c2)c1,10.7%
8,COc1nc(NCC(C)C)nc(Oc2ccc(=O)n(Cc3ccccc3)n2)n1,1.73%
9,O=C(CN1CCCC1)Nc1cccc(C(=O)Nc2cccc(C(F)(F)F)c2)c1,1.71%
10,Fc1ccc(-c2nc(NCc3cccc(C(F)(F)F)c3)nn2-c2cccc(C(F)(F)F)c2)cc1C(F)(F)F,1.81%
11,CCCCCCOc1ccc(N2C(N)=NC(N)=NC2(C)C)cc1,1.45%
12,O=C(c1cc(-c2ccco2)n[nH]1)N1CCN(S(=O)(=O)c2ccc(Br)cc2)CC1,10.8%
13,CN1CCN(c2ccnc3ccc(NC(=O)Nc4ccc(Br)cc4)cc23)CC1,-0.59%
14,CC(C)(C)NC(=O)C(c1ccc(F)cc1)N(C(=O)c1ccc(CN2CCOCC2)o1)c1ccc(C2CCCCC2)cc1 (stereo not given),2.43%
15,FC(F)(F)c1ccc2[nH]c(-c3ccc(-c4ccc(CN5CCN(c6ccncc6)CC5)cc4)s3)nc2c1,1.51%
16,COC(=O)c1cccc(CNCc2cccc(-c3ccc(-c4nc5cc(C(F)(F)F)ccc5[nH]4)cc3)c2)c1,2.29%
17,COc1c(CN2CCOCC2)cccc1-c1cc2c(-c3ccc(C(=O)O)c(C(C)C)c3)ccnc2[nH]1,4.23%
18,CNCCCn1c(N(C)C)nc2cc(-n3cnc4cc(-c5ccc(Cl)cc5)sc4c3=O)ccc21,3.3%
19,CC1(C)N=C(N)N=C(N)N1OCCCc1ccccc1,1.22%
20,COc1ccc(N2CCN(CCCCNC(=O)c3ccc(NC(=O)c4ccc(OC(F)(F)F)cc4)cc3)CC2)c(OC)c1,5.81%

row,SMILES,inhibition
1,COc1cc2nc(NCCCO)nc(Nc3ccc(Oc4ccccc4)cc3)c2cc1OC,6.51%
2,Nc1ncc(-c2ccc3[nH]ccc3c2)c2ccc(-c3ccncc3)cc12,10%
3,Cc1cc(Cl)c(S(=O)(=O)N2CCc3ccccc32)cc1OCC(=O)NC1CCCCC1,2.33%
4,COc1ccccc1NC(=O)NC1CCN(CCCCCNC(=O)/C=C/c2ccc(Cl)c(Cl)c2)CC1,1.87%
5,CCOC(=O)c1cc(=O)c2ccc(OCC#N)cc2o1,88.5%
6,NC1CCN(CCc2ccc(NS(=O)(=O)c3ccc(-c4ccccc4)cc3)cc2)CC1,0.64%
7,O=C(/C=C/c1ccccc1Cl)Nc1ccc(Br)c(OCCN2CCN(CCN3CCCC3)CC2)c1,4.13%
8,CC(C)Oc1cccc(-c2ccc(C(=O)NCC3CCCN(Cc4cccc(C(F)(F)F)c4)C3)s2)c1 (stereo not given),-1.06%
9,COc1ccc(NC(=O)c2ccc(-c3nc(-c4ccc(Cl)cc4)cs3)cc2)cc1N1CCN(C)CC1,0.97%
10,COCCSc1nc2scc(C)c2c(=O)n1Cc1cccc(OC)c1,3.26%
11,NC1CCN(c2nc(NCCc3ccc(O)cc3)nc(NCc3ccccc3-c3ccc(C(F)(F)F)cc3)n2)CC1,4.18%
12,CN(C)c1ccc(CN2CCC(NC(=O)c3ccc(-c4cccc(C(F)(F)F)c4)s3)CC2)cc1,1.92%
13,Cn1c(Nc2cc(C(C)(C)C)on2)nc2cc(Nc3ccnc(Nc4ccc(CS(C)(=O)=O)cc4)n3)ccc21,1.46%
14,COc1ccc(C2CCC(NCCCCNC(=O)c3ccc(NC(=O)c4ccc(Cl)cc4)cc3)CC2)cc1 (stereo not given),1.37%
15,O=C(Nc1cccc(C(F)(F)F)c1)c1cccc(S(=O)(=O)NC2CCN(CC3CCCCC3)C2)c1 (stereo not given),0.18%
16,CN(C)c1ccc(OCCCCCCOc2ccccc2)cc1,1.32%
17,O=C(Nc1ccc(NC2=NCCN2)cc1)c1ccc(C(=O)Nc2ccc(NC3=NCCN3)cc2)cc1,17.6%
18,CC(C)CCCC(C)NC[C@@H](O)[C@H](Cc1ccccc1)NC(=O)c1cc(N2CCCC2=O)cc(N(c2ccccc2)S(C)(=O)=O)c1 (stereo not given in full),1.85%
19,COc1ccc(OCC(=O)Nc2cc(-c3nc4ccccc4[nH]3)ccc2Cl)cc1,6.17%
20,COc1ccc(CNCc2ccccc2)cc1-c1ccc(S(=O)(=O)NCCN2CCCC2)c(F)c1,18.3%
